According to the supplement of paper PMC8253809:
Several values for one entry are separate records, joined by “and”; a condition that tells them apart may be missing. Identical values can stand only once.

What was measured:
Assay in all cases: growth inhibition (% activity, log2 RLU normalised to DMSO / staurosporine); higher = more growth inhibition
Settings in all cases: 33 µM
DIPGX29 = test system: DIPGX29 (H3.3 K27M diffuse intrinsic pontine glioma line)
Summary of the method: (§1)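 In triplicate, pHGG cell lines and H9-derived neural stem cells were treated for 7 days at 37 °C, 5% CO2 with approved drugs at a single final concentration of about 33 μM, added by pin tool. CellTiter-Glo luminescence, after log2 transformation, was normalised on each plate to % activity between solvent and positive control wells. Growth inhibition is reported as the median across replicates.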

DIPGX37 = test system: DIPGX37 (H3.3 K27M diffuse intrinsic pontine glioma line)
Summary of the method: as §1

DIPGX7 = test system: DIPGX7 (H3.3 K27M diffuse intrinsic pontine glioma line)
Summary of the method: as §1

DIPGX9 = test system: DIPGX9 (diffuse intrinsic pontine glioma line)
Summary of the method: as §1

HGGX39 = test system: HGGX39 (paediatric high-grade glioma line)
Summary of the method: as §1

HGGX6 = test system: HGGX6 (H3.3 G34R paediatric high-grade glioma line)
Summary of the method: as §1

HNSC = test system: HNSC
Summary of the method: as §1

SUDIPGIV = test system: SUDIPGIV (diffuse intrinsic pontine glioma line)
Summary of the method: as §1

SUDIPGVI = test system: SUDIPGVI (diffuse intrinsic pontine glioma line)
Summary of the method: as §1

SUDIPGXIII = test system: SUDIPGXIII (diffuse intrinsic pontine glioma line)
Summary of the method: as §1

| Structure (SMILES) | growth inhibition (DIPGX29) | growth inhibition (DIPGX37) | growth inhibition (DIPGX7) | growth inhibition (DIPGX9) | growth inhibition (HGGX39) | growth inhibition (HGGX6) | growth inhibition (HNSC) | growth inhibition (SUDIPGIV) | growth inhibition (SUDIPGVI) | growth inhibition (SUDIPGXIII) |
| --- | --- | --- | --- | --- | --- | --- | --- | --- | --- | --- |
| CSc1ccc2c(c1)N(CCC1CCCCN1C)c1ccccc1S2 (stereo not given) | 1.58% | 0.408% | -0.0552% | -0.344% | 2.69% | -0.282% | 7.39% | 0.193% | -0.552% | 0.0949% |
| CCCCCCCCCC(=O)N[C@@H](Cc1c[nH]c2ccccc12)C(=O)N[C@@H](CC(N)=O)C(=O)N[C@@H](CC(=O)O)C(=O)N[C@@H]1C(=O)NCC(=O)N[C@@H](CCCN)C(=O)N[C@@H](CC(=O)O)C(=O)N[C@H](C)C(=O)N[C@@H](CC(=O)O)C(=O)NCC(=O)N[C@H](CO)C(=O)N[C@@H]([C@H](C)CC(=O)O)C(=O)N[C@@H](CC(=O)c2ccccc2N)C(=O)O[C@@H]1C | -2.71% | -1.3% | -0.801% | -2.61% | -1.25% | -2.93% | -6.45% | -2.57% | -3.09% | -1.13% |
| NCCS(=O)(=O)O | 0.304% | 1.36% | 0.217% | 0.788% | 0.579% | 1.43% | -2.23% | -0.945% | 0.882% | -0.421% |
| CCN(CC)CCOCCOC(=O)C(CC)(CC)c1ccccc1 | 7.78% | 4.64% | 14.3% | 2.65% | 9.22% | 10.7% | 6.61% | 2.41% | 4.8% | -0.0734% |
| CCCCOc1ccc(C(=O)CCN2CCCCC2)cc1 | 3.95% | 1.81% | 13% | 3.6% | 8.09% | 7.94% | 6.88% | 0.947% | 1.6% | 1.44% |
| CC(C)(C)CC(C)(C)c1ccc(O)c(Cc2ccc(Cl)cc2Cl)c1 | 1.52% | -4.36% | 1.89% | 0.915% | 0.861% | -1.71% | 13.3% | 3.83% | -0.854% | 3.25% |
| CC(C)/N=c1\cc2n(-c3ccc(Cl)cc3)c3ccccc3nc-2cc1Nc1ccc(Cl)cc1 | 12.5% | 10.3% | 11.1% | 5.47% | 10% | 7.37% | 66.1% | 21.9% | 5.83% | 5.35% |
| Cc1ccc(C)c(OCCCC(C)(C)C(=O)O)c1 | -0.441% | -0.0995% | 0.0111% | 0.88% | 0.357% | -0.472% | -1.45% | -0.859% | 0.864% | 0.0955% |
| CC(=O)/N=c1/sc(S(N)(=O)=O)nn1C | 1.46% | 2.45% | 2.3% | 1.1% | 4.29% | 1.67% | 5.67% | 0.751% | 1.6% | -14.4% |
| c1ccc2c(CC3=NCCN3)cccc2c1 | 0.509% | 1.82% | 1.78% | 1.2% | 4.23% | -1.48% | 10% | 1.67% | 3.03% | 1.34% |
| O=C(C[S+]([O-])Cc1ccco1)NC/C=C\COc1cc(CN2CCCCC2)ccn1 (stereo not given) | -1.37% | -2.72% | 0.0817% | -0.604% | -0.28% | 0.0479% | -2.82% | -2.24% | -1.66% | -2.4% |
| CC1(C)S[C@@H]2[C@H](NC(=O)[C@H](NC(=O)N3CCN(S(C)(=O)=O)C3=O)c3ccccc3)C(=O)N2[C@H]1C(=O)O | -1.26% | 0.368% | -0.979% | -1.9% | -0.656% | -0.1% | -2.17% | 0.286% | -2.19% | 2.64% |
| NCC(=O)CCC(=O)O | -0.565% | 0.832% | -1.28% | 0.54% | 0.759% | 1.54% | -1.87% | 0.45% | 0.00902% | 0.537% |
| CCCCC[C@H](O)/C=C/[C@H]1[C@H](O)CC(=O)[C@@H]1CCCCCCC(=O)O | 1.8% | 0.835% | 1.87% | 1.68% | 3.82% | 4.44% | 0.983% | 2.69% | 1.52% | 0.878% |
| CC1(C)S[C@@H]2[C@H](NC(=O)[C@H](N)c3ccccc3)C(=O)N2[C@H]1C(=O)O | 0.915% and -0.852% | 0.428% and -3.6% | -0.263% and 0.439% | 2.01% and -1.14% | 0.0853% and 0.776% | 0.491% and -0.506% | -1.66% and -0.947% | 0.0994% and -1.08% | 1.4% and -3.54% | 0.006% and 0.466% |
| CC1CCc2c(N3CCC(O)CC3)c(F)cc3c(=O)c(C(=O)O)cn1c23 (stereo not given) | 1.83% | 2.99% | 1.32% | 2.53% | 3.35% | 2.89% | 4.09% | 0.692% | 3.03% | -1.17% |
| CCCCCN(C)CCC(O)(P(=O)(O)O)P(=O)(O)O | -3.97% | 2.62% | -1.48% | -0.821% | 0.759% | -3.74% | 5.06% | -4.22% | -0.622% | 0.0777% |
| O=C1Cc2cc(CCN3CCN(c4nsc5ccccc45)CC3)c(Cl)cc2N1 | 1.66% | 1.3% | 10.1% | 1.16% | 3.71% | 2.44% | 1.23% | 2.05% | -3.95% | 3.01% |
| N[C@H](Cc1ccccc1)C(=O)O | 1.07% | 4.02% | 1.99% | 1.11% | 3.77% | 0.895% | 14.5% | 3.32% | 2.63% | 2.11% |
| CC(C)NCC(O)c1cc(O)cc(O)c1 (stereo not given) | -0.101% | 1.67% | 1.75% | 1.82% | 2.87% | -1.68% | 27.3% | 2.27% | -0.181% | -0.215% |
